GLP-1R inv ag: qHTS of GLP-1 Receptor Inverse Agonists (Inhibition Mode); Glucagon-like peptide 1 receptor (Homo sapiens), P43220; HEK293 GLP-1R CRE-luciferase, luminescence, 24 h; GLP-1R form is constitutively active; Potency, µM (series often up to 38.3 µM), for inactives: top-dose activity change, negative = inhibition, most hits filed as inhibitors; hit rate 1.6% among 410,000; AID 624417, 2012; further: on the % scale 0 is the no-effect control and ±100 the full control effect; nearly all actives have a fitted effect of over 55% in size
Target sequence (P43220 whole entry, looked up): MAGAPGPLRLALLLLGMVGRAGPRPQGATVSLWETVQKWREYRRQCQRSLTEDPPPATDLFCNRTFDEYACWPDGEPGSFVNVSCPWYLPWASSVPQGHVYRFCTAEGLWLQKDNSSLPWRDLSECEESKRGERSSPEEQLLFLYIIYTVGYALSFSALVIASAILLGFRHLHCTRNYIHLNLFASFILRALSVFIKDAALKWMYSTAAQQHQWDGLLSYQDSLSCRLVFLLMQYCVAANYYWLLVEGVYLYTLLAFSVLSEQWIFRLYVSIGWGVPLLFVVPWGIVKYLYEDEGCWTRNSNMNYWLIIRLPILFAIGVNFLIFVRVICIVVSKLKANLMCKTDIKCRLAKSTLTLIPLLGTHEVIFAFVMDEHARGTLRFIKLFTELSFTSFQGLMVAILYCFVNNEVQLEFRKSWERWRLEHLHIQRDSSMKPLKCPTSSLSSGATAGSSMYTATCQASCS
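qHTS in 1536-well format: reporter HEK293 cells expressing constitutive GLP-1R activity in DMEM + 10% Nu serum, 24 hr with compounds at 37 deg C, luminescence read after 12 min with detection reagent.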
PTHR1 ag: qHTS for PTHR1 Agonists: Primary Screen; Parathyroid hormone/parathyroid hormone-related peptide receptor (Homo sapiens), Q03431; HEK293 GP2 PTHR1 cells, GloSensor cAMP luminescence, 1 h; Potency, µM (top dose mostly 115 µM), inactives show top-dose activation, actives largely listed as activators; hit rate 0.075% among 410,000; further: nearly all actives have a fitted effect of over 55% in size
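HEK-293-derived GP2 cells expressing PTHR1 and a GloSensor cAMP reporter, 3,000/well, plated overnight, given luciferin plus IBMX (each 0.5 mM as added) for 1 h at 37 °C, then compound for 1 h at 37 °C. Luminescence was read after 15 min at room temperature.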
GLP-1R agonist: qHTS of GLP-1 Receptor Agonists | Potency, µM (titrated, usually from 45.6 µM), inactives show top-dose activation, most hits filed as activators | hit rate 0.007% among 380,000 | HEK293 GLP-1R CRE-luciferase, luminescence, 4-6 h; cells express a hypersensitive GLP-1R form | Glucagon-like peptide 1 receptor (Homo sapiens), P43220; further: % of control where 0% means no effect
HEK293 tox: qHTS of GLP-1 Receptor Inverse Agonists: Cytotox Screen; HEK293 cAMP-luciferase reporter cells, luminescence, 24 h; Potency, µM (doses to about 38.3 µM), for the others: top-dose activity change, negative = inhibition, actives largely listed as inhibitors; hit rate 0.13% among 410,000;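 further: loss of luciferase light is scored as toxicity; on the % scale 0 is the no-effect control and ±100 the full control effect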
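To flag toxic compounds, the library was rerun on cells for 24 hr at 37 deg C and 5% CO2. Viability-linked luminescence was captured 12 min after adding luciferase detection reagent.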
RGS4 inh: Inhibitors of Regulator of G Protein Signaling (RGS) 4: qHTS; Regulator of G-protein signaling 4 (Homo sapiens), P49798; Transcreener GDP fluorescence polarization, RGS4-accelerated GTP hydrolysis; Potency, µM (doses to about 114 µM), inactives show at the top dose activity change, negative = inhibition, usual class: inhibitors; hit rate 0.039% among 390,000; further: on the % scale 0 is the no-effect control and ±100 the full control effect; nearly all actives have a fitted effect of over 75% in size
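MLSMR compounds (23 nl, pin-transferred) preincubated 10 min at room temperature with a 500nM (2x) first reagent, then RGS4 at 900nM (2x) plus Transcreener GDP mix added; fluorescence polarization (620/688 nm) read before and after 90 min at 30 °C.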
Starred values were filed as active, the others as inactive; i = inactive; ? = inconclusive; · = not tested or not shown; [ ] = another dose, or the depositor's remark. Most compounds without a hit are left out; they make up all but 1.7% or so of the library. The call rests on the fitted dose curve; in most records, active means well fitted curve in the direction sought with a large enough effect; inconclusive means small, poorly fitted or top-dose-only effect, or another doubt; inactive means no such curve, though single readings can be large; an effect the other way counts as inactive or inconclusive. Potency means the concentration at half of the fitted maximal effect.

SMILES	GLP-1R inv ag	PTHR1 ag	GLP-1R agonist	HEK293 tox	RGS4 inh
O=C(Nc1ccc2nc3n(c(=O)c2c1)CCCCC3)c1cccc(C(F)(F)F)c1	4%	-94%	·	0%	16%
C=C1C(=O)C23C(O)C1CCC2C12CCCC(C)(COC(C)=O)C1C(O)C3(O)OC2 (configuration not stated)	?	-93%	-10%	2.5µM*	?
CC1(C)CC/C(=C\c2ccc(Cl)cc2)C1(O)Cn1cncn1 (configuration not stated)	·	·	5%[96 µM]	·	·
COc1ccc2c(c1)C(c1ccc(N(CCCl)CCCl)cc1)=NCC2	10µM*	i	17%	-30%	-24%
CC1(Cc2ccc(C(F)(F)F)nc2)C(=O)Nc2cc(-c3ccccc3Cl)ccc21 (configuration not stated)	?	-23%	5%	3%	·
O=C(NCC1=C(c2cccc3ccccc23)C[C@@H]2CC[C@H]1N2Cc1ccco1)c1cccs1	10µM*	-12%	-8%	?	·
N[C@@H](Cn1ccc(=O)n(Cc2ccc(C(=O)O)cc2)c1=O)C(=O)O	·	·	·	·	8.4µM*
CCCCCCCCCCCCCCCC[n+]1ccccc1	3.5µM*	-92%	-7%	?	?
C[C@@H]1CN([C@H](C)CO)C(=O)c2cc(NC(=O)Nc3ccc(C(F)(F)F)cc3)ccc2O[C@H]1CN(C)C(=O)Nc1ccc(F)cc1	?	9%	1%	?	-3%
CC(C)Cn1cnc2c(c(-c3ccccc3)c(-c3ccccc3)n2Cc2ccco2)c1=N	3.2µM*	i	-7%	?	-29%
Cc1c(Cl)cccc1NC(=O)c1oc2ccc(S(=O)(=O)N3CCC4(CC3)OCCO4)cc2c1C	?	i	·	-14%	0%
Cc1ccc(N2C(=O)/C(=C/N3CCN(C(=O)c4ccco4)CC3)C(=O)NC2=S)cc1C	-9%	i	-3%	-24%	-32%
Cc1ccc2c(c1)cc(C(=O)Nc1ccccc1C)n2C	?	i	·	-27%	9%
CCCCCN1C(=O)c2ccccc2[C@@]2(C(=O)OCC)Cc3cc(OC)ccc3[C@@H]12	8.9µM*	-52%	-13%	?	·
CCOC(=O)c1ccc(N2C(=O)c3n[nH]c(-c4cccs4)c3C2c2ccc(C(C)(C)C)cc2)cc1 (configuration not stated)	9%	-56%	-1%	3%	14%
O=[N+]([O-])c1cccnc1N1CCC(c2cc(-c3cccc(C(F)(F)F)c3)n[nH]2)CC1	8.9µM*	-4%[57.5 µM]	-5%	?	7%[11.4 µM]
Cc1ccc(-n2c(C)cc(/C=N/NC(N)=S)c2C)cc1	?	-6%	-16%	?	-48%
O=c1cc(CN2CCN(S(=O)(=O)c3cccc(Cl)c3)CC2)c2ccc(O)cc2o1	?	-15%	13%	381%	-18%
Cc1ccc(-c2nnc(N3CCC(C)CC3)c3ccccc23)cc1C	2.5µM*	-90%	0%	?	21%
CC1Cc2ccccc2N1C(=O)COC(=O)c1ccc(Cl)nc1 (configuration not stated)	5%[7.66 µM]	-11%	0%	5%[7.66 µM]	-3%
C=CCOc1ccc(C2C(C#N)=C(N)N(Nc3ccccc3)C3=C2C(=O)CCC3)cc1OC (configuration not stated)	?	i	0%	104%	-29%
O=C(Nc1ccc(Br)cc1)c1ccc(Cl)c(S(=O)(=O)N2CCCCCC2)c1	-25%	-48%	·	-9%	14%
COc1cc(/C=C(/C)[N+](=O)[O-])ccc1OCc1ccccc1Cl	7.1µM*	-29%	-8%	?	?

Screening data deposited in PubChem by National Center for Advancing Translational Sciences (NCATS).
